Test results published in PubChem BioAssay (EPA / NIEHS).
“And” between values parts separate entries of the source, which are not always exact repeats. Equal values may be shown once. Results filed as inconclusive are left out. Some structures have more than one record in an assay (separate samples or runs), and their calls can disagree. The source made the active and inactive calls. The calls were made as follows, unless noted: active = hit-call score of the fitted dose curve at least 0.9, where 1 is the maximum; inactive = score below 0.9.

What was measured:
[1] = target: Nuclear respiratory factor 1 (Homo sapiens) (UniProt Q16656); test: ATG_NRF1_CIS: Attagene CIS-FACTORIAL HepG2 Assay for human Nuclear Respiratory Factor 1 (NRF1) Orphan Gene (AID 2282987); details: HepG2 NRF1 cis-element reporter, Attagene multiplex; actives raise or lower the signal
Method in brief: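 Cells (HepG2, transient MRTU transfection) are exposed to compound for 24 h, then RNA isolated and reporter mRNA amplified and fluorescently labelled. Fragments are separated by capillary electrophoresis; signal change is fitted bidirectionally relative to DMSO.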

[2] = ATG_NFI_CIS: Attagene CIS-FACTORIAL HepG2 Assay for human Nuclear Factor I (NFI) (AID 2282989); details: HepG2 cis-regulatory reporter, NFI response element transcription; actives raise or lower the signal
Method in brief: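 Transient MRTU transfection of HepG2 → 24 h chemical dosing → total RNA, oligo(dT) RT → PCR, 6-FAM primer extension, HpaI cut → capillary electrophoresis. Endpoint fitted bidirectionally relative to DMSO.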

[3] = ATG_NF_kB_CIS: Attagene CIS-FACTORIAL HepG2 Assay for human Nuclear Factor Kappa B (NF-kB) (AID 2282991); details: HepG2 Attagene cis-factorial NF-kB reporter mRNA; actives raise or lower the signal
Method in brief: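 Measures mRNA induction of an NF-kB-responsive cis-element reporter in HepG2 cells transfected with multiple reporter units, sampled 24 h post-dosing; quantified by fluorescence after RT-PCR and capillary electrophoresis, fitted for activation or inhibition against DMSO.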

[4] = ATG_Oct_MLP_CIS: Attagene CIS-FACTORIAL HepG2 Assay for human Octamer-Binding Transcription Factor (Oct) (AID 2282993); details: HepG2 Attagene cis-factorial Oct reporter, mRNA; actives raise or lower the signal
Method in brief: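 Transient MRTU transfection of HepG2 → 24 h compound treatment → RNA isolation, reverse transcription, PCR → 6-FAM primer extension, HpaI digest → capillary electrophoresis. Activity fitted both directions against DMSO.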

[5] = BSK_3C_TissueFactor: BioMAP Diversity Plus: 3C Assay for Tissue Factor Biomarker Activity (AID 2282997); details: BioMAP 3C HUVEC, tissue factor biomarker readout; actives raise or lower the signal
Method in brief: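 HUVEC, 3C system, 24 h post-dose; Tissue Factor by ELISA; bidirectional fit vs DMSO baseline.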

[6] = BSK_3C_uPAR: BioMAP Diversity Plus: 3C Assay for Urokinase-type plasminogen activator receptor (uPAR) Biomarker Activity (AID 2282998); details: BioMAP 3C HUVEC, uPAR biomarker ELISA; actives raise or lower the signal
Method in brief: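 ELISA readout of uPAR on human vascular endothelium (umbilical vein primary cells), taken 24 h after chemical dosing. Increases and decreases are both fitted relative to DMSO vehicle.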

[7] = BSK_3C_VCAM1: BioMAP Diversity Plus: 3C Assay for Vascular cell adhesion molecule 1 (VCAM1) Biomarker Activity (AID 2282999); details: BioMAP 3C HUVEC, VCAM1 ELISA, cytokine-stimulated; actives raise or lower the signal
Method in brief: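 Activity fitted in both directions relative to DMSO, with ELISA measurement of the surface marker on primary HUVEC (3C) at 24 h post-treatment; parallel SRB staining (0.1% SRB, TCA-fixed, 560 nm) flagged overt cytotoxicity.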

[8] = BSK_4H_Eotaxin3: BioMAP Diversity Plus: 4H Assay for Eotaxin 3 Biomarker Activity (AID 2283000); details: primary human endothelial cells (HUVEC); actives raise or lower the signal
Method in brief: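 Readout is Eotaxin-3 (CCL26) level by ELISA in primary human umbilical vein endothelial cells harvested 24 h after chemical exposure; activity fitted in both directions against DMSO control.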

[9] = target: human Peroxisome Proliferator-activated Receptor delta (PPARd), PPARD (gene 5467) (UniProt Q03181); test: ATG_PPARd_TRANS: Attagene TRANS-FACTORIAL HepG2 Assay for human Peroxisome Proliferator-activated Receptor delta (PPARd) (AID 2283002; active = hit-call score of the fitted dose curve at least 0.9, where 1 is the maximum)
Method in brief: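 Transient HepG2 transfection (multiple GAL4-UAS RTUs, chimeric receptor-Gal4); 24 h dosing; total RNA → oligo(dT) RT → PCR → 6-FAM primer extension → HpaI cut → CE. Positive direction vs DMSO.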

[10] = read-out: Intercellular Adhesion Molecule 1 (ICAM1), ICAM1 (gene 3383); test: BSK_3C_ICAM1: BioMAP Diversity Plus: 3C Assay for Intercellular Adhesion Molecule 1 (ICAM1) Biomarker Activity (AID 2283003); details: primary human endothelial cells (HUVEC); actives raise or lower the signal
Method in brief: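 ELISA read-out of ICAM-1; HUVEC (primary human), 3C system, 24 h post-dosing; bidirectional fit vs DMSO baseline.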

[11] = target: human Retinoic Acid Receptor beta (RARb), RARB (gene 5915) (UniProt P10826); test: ATG_RARb_TRANS: Attagene TRANS-FACTORIAL HepG2 Assay for human Retinoic Acid Receptor beta (AID 2283004; active = hit-call score of the fitted dose curve at least 0.9, where 1 is the maximum)
Method in brief: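 Readout is reporter mRNA induction: RNA reverse-transcribed, PCR-amplified, FAM-labelled, HpaI-cut and resolved by capillary electrophoresis. Transiently transfected HepG2 cells carrying exogenous NR–Gal4 chimeras were dosed for 24 h; activity fitted upward relative to DMSO.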

[12] = BSK_3C_Proliferation: Cell Proliferation Assessment in the BioMAP Diversity Plus: 3C Assay (AID 2283006); details: primary human endothelial cells (HUVEC);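 as to AC50: potency may reflect either rise or fall in cell number versus DMSO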
Method in brief: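 HUVEC, sub-confluent; 48 h chemical exposure; 10% TCA fix, 0.1% SRB stain, A560 total protein. Gain or loss of signal fitted both directions vs DMSO control.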

[13] = target: Peroxisome proliferator-activated receptor gamma (Homo sapiens) (UniProt P37231); test: ATG_PPARg_TRANS: Attagene TRANS-FACTORIAL HepG2 Assay for human Peroxisome Proliferator-activated Receptor-gamma (PPARg) (AID 2283007; active = hit-call score of the fitted dose curve at least 0.9, where 1 is the maximum)
Method in brief: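 Gain-of-signal endpoint relative to DMSO, derived from reporter mRNA levels quantified by RT-PCR and capillary electrophoresis. Cells were HepG2 transiently expressing a chimeric NR-Gal4 construct with GAL4-UAS reporters, exposed to chemicals for 24 h.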

[14] = target: Nuclear receptor subfamily 1 group I member 2 (Homo sapiens) (UniProt O75469); test: ATG_PXR_TRANS: Attagene TRANS-FACTORIAL HepG2 Assay for human Pregnane X Receptor (PXR) (AID 2283008; active = hit-call score of the fitted dose curve at least 0.9, where 1 is the maximum)
Method in brief: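 Multiplexed TRANS reporter panel in HepG2; this component tracks PXR-Gal4-driven reporter mRNA after 24 h dosing, measured by RT-PCR with capillary electrophoresis fluorescence, fitted against DMSO.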

[15] = target: human Retinoic Acid Receptor gamma (RARg), RARG (gene 5916) (UniProt P13631); test: ATG_RARg_TRANS: Attagene TRANS-FACTORIAL HepG2 Assay for human Retinoic Acid Receptor gamma (RARg) (AID 2283009; active = hit-call score of the fitted dose curve at least 0.9, where 1 is the maximum)
Method in brief: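 Readout: reporter transcript levels via RT-PCR, 6-FAM primer-extension labelling, HpaI digestion and capillary electrophoresis. Cells: HepG2 carrying transfected RARg-GAL4 chimera plus UAS reporter set. Dosing 24 h; DMSO negative control.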

[16] = target: Cellular tumor antigen p53 (Homo sapiens) (UniProt P04637); test: ATG_p53_CIS: Attagene CIS-FACTORIAL HepG2 Assay for human p53 Transcription Factor (AID 2282994); details: HepG2 p53 cis-element reporter, Attagene mRNA; actives raise or lower the signal
Method in brief: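 In HepG2 cells, reporter transcription units under cis-regulatory promoters were transiently introduced. Following 24 h treatment, RNA was processed to labelled, digested cDNA fragments read by capillary electrophoresis; fitting was bidirectional versus DMSO.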

[17] = target: human Peroxisome Proliferator-activated Receptor alpha (PPARa), PPARA (gene 5465) (UniProt Q07869); test: ATG_PPARa_TRANS: Attagene TRANS-FACTORIAL HepG2 Assay for human Peroxisome Proliferator-activated Receptor alpha (PPARa) (AID 2283001; active = hit-call score of the fitted dose curve at least 0.9, where 1 is the maximum)
Method in brief: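 Transfected HepG2 cells treated with test chemical for 24 h. RNA isolated, reverse-transcribed with oligo(dT), PCR-amplified, FAM-labelled and HpaI-digested. Fragments sized by capillary electrophoresis; gain-of-signal fit relative to DMSO.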

[18] = target: Retinoic acid receptor alpha (Homo sapiens) (UniProt P10276); test: ATG_RARa_TRANS: Attagene TRANS-FACTORIAL HepG2 Assay for human Retinoic Acid Receptor alpha (RARa) (AID 2283005; active = hit-call score of the fitted dose curve at least 0.9, where 1 is the maximum)
Method in brief: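 Reporter transcripts, measured by RT-PCR with fluorescent labeling and capillary electrophoresis after 24 h dosing, reflect activity of an exogenous human RARa–GAL4 fusion in transiently transfected HepG2. Fitted for increase relative to DMSO.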

[19] = ATG_NRF2_ARE_CIS: Attagene CIS-FACTORIAL HepG2 Assay for human Nuclear Factor Erythroid 2 Related Factor 2 (NFR2) response to Antioxidant Response Elements (ARE) (AID 2282992); details: HepG2 Attagene ARE/NRF2 reporter, transcription factor activity; actives raise or lower the signal
Method in brief: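 Using transiently transfected HepG2 cells exposed for 24 h, reporter mRNA levels were determined by RT-PCR with fluorescent primer extension and capillary electrophoresis, analysed for gain or loss of signal against DMSO.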

Measured: AC50

Sequence of Nuclear receptor subfamily 1 group I member 2 (Homo sapiens) (O75469 whole entry, looked up, the tested form may be a part): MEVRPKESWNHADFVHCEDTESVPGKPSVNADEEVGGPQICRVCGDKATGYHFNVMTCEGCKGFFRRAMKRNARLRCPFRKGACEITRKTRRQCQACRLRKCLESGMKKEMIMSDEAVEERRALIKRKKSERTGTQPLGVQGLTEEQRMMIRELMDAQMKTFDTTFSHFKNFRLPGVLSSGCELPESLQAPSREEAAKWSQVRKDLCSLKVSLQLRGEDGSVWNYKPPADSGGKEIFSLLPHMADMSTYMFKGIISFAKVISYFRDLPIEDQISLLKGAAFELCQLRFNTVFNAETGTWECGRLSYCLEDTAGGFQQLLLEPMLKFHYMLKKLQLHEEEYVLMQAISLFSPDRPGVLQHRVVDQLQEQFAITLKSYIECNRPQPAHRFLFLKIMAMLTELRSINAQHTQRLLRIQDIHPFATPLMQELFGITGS
Sequence of human Retinoic Acid Receptor beta (RARb), RARB (gene 5915) (P10826 whole entry, looked up, the tested form may be a part): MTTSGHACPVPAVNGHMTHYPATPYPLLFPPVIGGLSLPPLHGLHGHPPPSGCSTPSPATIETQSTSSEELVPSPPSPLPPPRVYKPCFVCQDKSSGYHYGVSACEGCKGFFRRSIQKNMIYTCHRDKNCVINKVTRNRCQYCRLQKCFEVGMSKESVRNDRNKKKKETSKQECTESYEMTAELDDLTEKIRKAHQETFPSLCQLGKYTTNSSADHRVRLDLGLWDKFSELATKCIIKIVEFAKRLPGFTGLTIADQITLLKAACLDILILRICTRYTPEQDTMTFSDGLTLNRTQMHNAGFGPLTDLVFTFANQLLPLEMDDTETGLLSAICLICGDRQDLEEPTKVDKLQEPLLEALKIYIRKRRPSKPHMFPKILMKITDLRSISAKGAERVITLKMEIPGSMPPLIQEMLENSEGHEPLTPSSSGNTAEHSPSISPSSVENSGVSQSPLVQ
Sequence of Nuclear respiratory factor 1 (Homo sapiens) (Q16656 whole entry, looked up, the tested form may be a part): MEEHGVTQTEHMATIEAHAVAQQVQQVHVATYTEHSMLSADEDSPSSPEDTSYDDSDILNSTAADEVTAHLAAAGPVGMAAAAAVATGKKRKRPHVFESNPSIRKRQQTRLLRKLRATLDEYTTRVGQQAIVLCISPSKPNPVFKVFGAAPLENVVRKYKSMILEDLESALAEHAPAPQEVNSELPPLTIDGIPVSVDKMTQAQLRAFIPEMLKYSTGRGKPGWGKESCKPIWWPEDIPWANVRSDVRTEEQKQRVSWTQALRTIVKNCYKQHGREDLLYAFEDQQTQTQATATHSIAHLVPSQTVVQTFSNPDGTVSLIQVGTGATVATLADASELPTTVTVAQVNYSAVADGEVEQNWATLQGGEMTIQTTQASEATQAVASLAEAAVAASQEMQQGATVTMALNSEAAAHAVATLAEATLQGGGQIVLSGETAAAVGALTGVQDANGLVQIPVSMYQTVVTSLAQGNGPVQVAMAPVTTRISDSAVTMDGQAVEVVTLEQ
Sequence of Peroxisome proliferator-activated receptor gamma (Homo sapiens) (P37231 whole entry, looked up, the tested form may be a part): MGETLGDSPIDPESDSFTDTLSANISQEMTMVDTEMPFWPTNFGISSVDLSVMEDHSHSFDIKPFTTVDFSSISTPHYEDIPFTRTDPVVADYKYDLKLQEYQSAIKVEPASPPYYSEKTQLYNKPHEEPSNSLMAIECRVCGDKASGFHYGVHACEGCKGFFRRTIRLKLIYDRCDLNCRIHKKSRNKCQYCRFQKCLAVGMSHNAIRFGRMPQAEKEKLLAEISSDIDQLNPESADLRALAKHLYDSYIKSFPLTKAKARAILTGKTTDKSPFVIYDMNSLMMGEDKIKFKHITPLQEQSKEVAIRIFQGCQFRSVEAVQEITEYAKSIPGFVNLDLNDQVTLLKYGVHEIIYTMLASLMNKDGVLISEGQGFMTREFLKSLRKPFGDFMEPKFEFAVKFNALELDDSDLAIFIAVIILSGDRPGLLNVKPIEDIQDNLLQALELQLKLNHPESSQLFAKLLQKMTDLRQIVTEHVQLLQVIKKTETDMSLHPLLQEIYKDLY
Sequence of human Peroxisome Proliferator-activated Receptor delta (PPARd), PPARD (gene 5467) (Q03181 whole entry, looked up, the tested form may be a part): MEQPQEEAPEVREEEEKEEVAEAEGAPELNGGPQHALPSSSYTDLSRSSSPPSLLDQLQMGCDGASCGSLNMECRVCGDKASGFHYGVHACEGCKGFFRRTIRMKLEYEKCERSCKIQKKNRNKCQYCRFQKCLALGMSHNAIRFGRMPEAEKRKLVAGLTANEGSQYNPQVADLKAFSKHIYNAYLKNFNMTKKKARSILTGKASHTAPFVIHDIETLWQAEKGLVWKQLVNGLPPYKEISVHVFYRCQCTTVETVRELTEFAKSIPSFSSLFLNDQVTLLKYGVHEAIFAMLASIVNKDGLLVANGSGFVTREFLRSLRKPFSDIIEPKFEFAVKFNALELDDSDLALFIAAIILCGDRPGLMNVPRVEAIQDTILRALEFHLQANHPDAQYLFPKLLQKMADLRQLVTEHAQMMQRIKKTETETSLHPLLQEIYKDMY
Sequence of human Retinoic Acid Receptor gamma (RARg), RARG (gene 5916) (P13631 whole entry, looked up, the tested form may be a part): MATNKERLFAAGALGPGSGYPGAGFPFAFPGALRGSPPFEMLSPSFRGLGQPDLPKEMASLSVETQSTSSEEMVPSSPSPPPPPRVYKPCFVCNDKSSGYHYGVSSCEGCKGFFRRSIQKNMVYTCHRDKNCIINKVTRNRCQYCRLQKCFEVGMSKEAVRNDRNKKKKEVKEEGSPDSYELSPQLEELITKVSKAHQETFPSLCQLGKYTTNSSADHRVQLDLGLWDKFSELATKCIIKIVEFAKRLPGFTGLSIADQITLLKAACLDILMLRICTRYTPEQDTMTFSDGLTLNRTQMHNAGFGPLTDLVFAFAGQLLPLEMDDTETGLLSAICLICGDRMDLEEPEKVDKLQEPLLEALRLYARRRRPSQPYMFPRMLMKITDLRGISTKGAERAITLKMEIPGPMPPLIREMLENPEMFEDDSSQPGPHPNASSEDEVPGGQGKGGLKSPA
Sequence of Cellular tumor antigen p53 (Homo sapiens) (P04637 whole entry, looked up, the tested form may be a part): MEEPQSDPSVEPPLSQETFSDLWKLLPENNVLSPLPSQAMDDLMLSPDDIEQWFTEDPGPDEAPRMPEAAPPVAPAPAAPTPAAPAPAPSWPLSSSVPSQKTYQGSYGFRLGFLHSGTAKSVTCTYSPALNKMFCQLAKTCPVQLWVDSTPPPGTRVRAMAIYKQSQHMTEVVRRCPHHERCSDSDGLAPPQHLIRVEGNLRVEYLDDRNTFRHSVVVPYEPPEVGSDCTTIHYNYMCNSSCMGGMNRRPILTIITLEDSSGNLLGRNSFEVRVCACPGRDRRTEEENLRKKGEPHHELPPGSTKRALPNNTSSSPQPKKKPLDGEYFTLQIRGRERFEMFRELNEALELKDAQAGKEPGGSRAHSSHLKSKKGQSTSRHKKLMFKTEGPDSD
Sequence of human Peroxisome Proliferator-activated Receptor alpha (PPARa), PPARA (gene 5465) (Q07869 whole entry, looked up, the tested form may be a part): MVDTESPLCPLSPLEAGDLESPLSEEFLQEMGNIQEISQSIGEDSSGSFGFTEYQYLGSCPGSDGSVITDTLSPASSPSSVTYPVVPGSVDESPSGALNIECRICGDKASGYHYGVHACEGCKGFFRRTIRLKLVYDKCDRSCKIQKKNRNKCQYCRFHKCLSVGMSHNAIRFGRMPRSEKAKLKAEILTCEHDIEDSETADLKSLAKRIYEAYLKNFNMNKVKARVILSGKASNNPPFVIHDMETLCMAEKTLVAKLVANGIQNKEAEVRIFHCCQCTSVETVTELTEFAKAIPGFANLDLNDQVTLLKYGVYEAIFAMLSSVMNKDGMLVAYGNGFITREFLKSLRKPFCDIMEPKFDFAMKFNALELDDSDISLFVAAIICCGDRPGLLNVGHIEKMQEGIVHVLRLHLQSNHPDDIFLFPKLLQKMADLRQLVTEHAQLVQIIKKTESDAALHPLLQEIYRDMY
Sequence of Retinoic acid receptor alpha (Homo sapiens) (P10276 whole entry, looked up, the tested form may be a part): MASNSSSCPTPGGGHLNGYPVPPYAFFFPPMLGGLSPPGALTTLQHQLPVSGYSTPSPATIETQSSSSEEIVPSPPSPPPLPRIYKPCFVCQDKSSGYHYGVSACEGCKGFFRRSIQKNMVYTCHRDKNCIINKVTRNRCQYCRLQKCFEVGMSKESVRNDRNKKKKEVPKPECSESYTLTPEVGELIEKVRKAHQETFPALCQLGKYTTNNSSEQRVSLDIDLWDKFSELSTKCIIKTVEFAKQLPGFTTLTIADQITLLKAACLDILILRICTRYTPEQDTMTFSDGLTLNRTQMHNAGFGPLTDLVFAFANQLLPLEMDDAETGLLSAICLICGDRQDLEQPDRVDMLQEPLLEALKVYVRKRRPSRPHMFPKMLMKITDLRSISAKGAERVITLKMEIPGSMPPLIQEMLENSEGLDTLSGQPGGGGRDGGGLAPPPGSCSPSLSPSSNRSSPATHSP

O=C(NO)C1(NS(=O)(=O)c2ccc(Oc3ccc(F)cc3)cc2)CCOCC1
inactive: [1] | [2] | [3] | [4] | [5] | [6] | [7] | [8] | [9] | [10] | [11] | [12] | [13] | [15]
active: [14] 31700 nM

CCc1cccc(CC)c1N
inactive: [1] | [2] | [4] | [16] | [5] | [6] | [7] | [8] | [9] | [10] | [12] | [14]

CCCCCCCC1CCC(=O)O1 (stereo unspecified)
inactive: [4] | [16] | [5] | [6] | [7] | [8] | [17] | [9] | [10] | [18] | [12] | [13] | [14] | [15]

COc1cc2c(c(OC)c1OC)-c1ccc(OC)c(=O)cc1[C@@H](NC(C)=O)CC2
inactive: [2] | [3] | [19] | [4] | [5] | [10] | [13] | [14] | [15]
active: [1] 257 nM | [6] 149 nM | [7] 404 nM | [8] 148 nM | [12] 148 nM

CC(C)c1nnc2ccc(-c3ocnc3-c3cc(F)ccc3F)cn12
active: [4] 130000 nM | [5] 743 nM
inactive: [16] | [6] | [7] | [8] | [17] | [9] | [10] | [11] | [18] | [12] | [13] | [14] | [15]

Nc1ccn([C@@H]2O[C@H](CO)[C@@H](O)[C@@H]2O)c(=O)n1
active: [12] 519 nM
inactive: [1] | [2] | [19] | [4] | [5] | [6] | [7] | [8] | [9] | [10] | [15]

OCCNCCO
inactive: [1] | [2] | [19] | [4] | [5] | [6] | [7] | [8] | [9] | [10] | [12]

OC(O)(C(F)C(O)(O)C(F)(F)F)C(F)(F)F
active: [1] 38.6 µM and 72.7 µM | [2] 52.4 µM and 51.5 µM | [3] 16.6 µM and 7.74 µM | [16] 28.4 µM and 21.2 µM | [5] 13600 nM | [6] 15200 nM | [8] 53.3 µM and 53.6 µM | [12] 27300 nM | [13] 150 µM and 94.2 µM
inactive: [4] | [5] | [6] | [7] | [9] | [10] | [11] | [12] | [14] | [15]

O=c1[nH]cnc2c1ncn2[C@H]1CC[C@@H](CO)O1
inactive: [1] | [2] | [19] | [4] | [5] | [6] | [7] | [8] | [9] | [10] | [11] | [12] | [13] | [14]
